According to PubChem BioAssay (NCI):
About 83,000 compounds went through this panel and 20% of them were active in at least one assay; those are over-represented in the sample as a whole.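 Assay: single dose, 48 h. Readout: percent growth (0 = no net growth; negative = cell death). Active: <10.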 Unmarked numbers belong to inactive results. Active and inactive are the calls of the source.

What was measured:
Experiment in all cases: NCI-60 one-dose screen, 48 h (100 = growth as untreated, 0 = no growth, -100 = all killed)
Details in all cases: 10 µM unless noted
NCI-H23 lung = system: NCI-H23 lung
NCI-H226 lung = system: NCI-H226 lung
NCI-H322M lung = system: NCI-H322M lung
HOP-62 NSCLC = system: HOP-62 NSCLC
NCI-H460 lung = system: NCI-H460 lung
HOP-92 NSCLC = system: HOP-92 NSCLC
NCI-H522 lung = system: NCI-H522 lung
A549/ATCC NSCLC = system: A549/ATCC NSCLC
786-0 renal = system: 786-0 renal
COLO 205 colon = system: COLO 205 colon
DU-145 prostate = system: DU-145 prostate
K-562 leukemia = system: K-562 leukemia
MALME-3M melanoma = system: MALME-3M melanoma
MDA-MB-231 breast = system: MDA-MB-231 breast
RXF 393 renal = system: RXF 393 renal
SF-268 CNS = system: SF-268 CNS
SF-295 CNS = system: SF-295 CNS
SF-539 CNS = system: SF-539 CNS
UACC-257 melanoma = system: UACC-257 melanoma
M14 melanoma = system: M14 melanoma

| SMILES | growth (NCI-H23 lung) | growth (NCI-H226 lung) | growth (NCI-H322M lung) | growth (HOP-62 NSCLC) | growth (NCI-H460 lung) | growth (HOP-92 NSCLC) | growth (NCI-H522 lung) | growth (A549/ATCC NSCLC) | growth (786-0 renal) | growth (COLO 205 colon) | growth (DU-145 prostate) | growth (K-562 leukemia) | growth (MALME-3M melanoma) | growth (MDA-MB-231 breast) | growth (RXF 393 renal) | growth (SF-268 CNS) | growth (SF-295 CNS) | growth (SF-539 CNS) | growth (UACC-257 melanoma) | growth (M14 melanoma) |
| --- | --- | --- | --- | --- | --- | --- | --- | --- | --- | --- | --- | --- | --- | --- | --- | --- | --- | --- | --- | --- |
| COC1=CC(c2ccc[nH]2)=N/C1=C\c1[nH]c(C)c(C(=O)OCc2ccccc2)c1C | -15.7% (active) | -25.2% (active) | -11% (active) | -43.2% (active) | -11.8% (active) | -26.3% (active) | -59.6% (active) | -26.8% (active) | -49.2% (active) | -82% (active) | 12.1% | 2.63% (active) | -76.7% (active) | -65.1% (active) | -18.1% (active) | 0.9% (active) | -79.3% (active) | -63.4% (active) | -57.5% (active) | -73.9% (active) |
| Cc1nc(-c2ccccc2)cc2c(O)c(C(=O)NN)[nH]c(=O)c12 | 103% | 104% | 92.7% | 107% | 106% | 85.6% | 94.3% | 102% | 108% | 117% | 115% | 104% | 229% | 102% | 101% | 96.2% | 111% | 100% | 118% | 101% |
| CCc1ccc(Oc2cn[nH]c2-c2ccc(OCCc3ccc(F)cc3)cc2O)cc1 | 92.8% | 96.7% | 98.6% | 114% | 94.8% | 83.2% | -36.5% (active) | 66.9% | 99.7% | 108% | 90.5% | 100% | 95.1% | 85% | 111% | 88.9% | 99.2% | 106% | 93.3% | 83.1% |
| C[C@@H]1CCC[C@H]1CC(N)C(=O)O (stereo not given in full) | 97.2% | 101% | 106% | 107% | 102% | 98.2% | 105% | 110% | 104% | 116% | 106% | 99% | 149% | 121% | 117% | 105% | 106% | 105% | 106% | 98.8% |
| COc1cnc2c(c1)C(=O)c1c-2n(CCCNCCO)c(=O)c2ccncc12 | 1.25% (active) | -43.9% (active) | -2.47% (active) | 9.4% (active) | -41.6% (active) | 20.8% | -30.2% (active) | 7.92% (active) | 12.3% | -15.7% (active) | 3.45% (active) | 5.84% (active) | -30.4% (active) | 6.98% (active) | -11.1% (active) | 14.8% | 6.34% (active) | -15.2% (active) | -19.3% (active) | -1.26% (active) |
| CCCCC[C@@H]1Cc2cc(O)c(C(=O)O)c3c2[C@H](C[C@]2(OC[C@@H](CC(=O)[C@@](C)(CC)C(=O)OC)[C@@H]2C)O3)O1 | 112% | 92.1% | 105% | 117% | 109% | 113% | 117% | 107% | 108% | 145% | 120% | 117% | 104% | 100% | 119% | 108% | 121% | 100% | 87.6% | 119% |
| COc1cc2c(c(OC)c1OC)-c1ccc(OC)c(=O)cc1[C@@H](NC(=O)CCl)CC2 | 5.73% (active) | 12.5% | 52.1% | 40.4% | -5.39% (active) | 10% | -27.4% (active) | 13% | 14.6% | -71.9% (active) | -18% (active) | 22.1% | 91.8% | 4.86% (active) | -12.6% (active) | 23.2% | 25.1% | 4.53% (active) | 60.1% | -47.2% (active) |
| O=C(NNc1nccc(Nc2ccc(S(=O)(=O)Nc3ccncc3)cc2)n1)c1ccccc1 | 5.18% (active) | 108% | 96.9% | 89.2% | 119% | 103% | 94.5% | 96.8% | 93.8% | 122% | 105% | 107% | 103% | 90.9% | 109% | 95.3% | 104% | 115% | 107% | 91.9% |
| O=S(=O)(NCCCNc1nccc(-c2c(-c3ccc(F)c(O)c3)nc3occn23)n1)c1ccccc1 | 84.1% | 115% | 98.5% | 102% | 75.7% | 71% | 75.6% | 88.1% | 123% | 48.6% | 90.5% | 56.8% | -0.289% (active) | 57.7% | 70.9% | 97.3% | 104% | 105% | 29.1% | 17.2% |
| CCN(CC)c1ccc(/C=C/C(=O)c2ccc(Nc3nc(Nc4ccccc4)nc(Nc4ccccc4)n3)cc2)cc1 | 62.5% | 63.8% | 62.4% | 50.8% | 24.8% | 24.2% | 46.8% | 37.6% | 61.8% | 27.9% | 51.6% | 22.5% | 43.2% | 52.8% | 10.6% | 62.1% | 1.72% (active) | 61.2% | 73.1% | 54.1% |
| Cc1nc(N2CCOCC2)sc1S(N)(=O)=O | 102% | 84.5% | 94% | 94.5% | 102% | 88.2% | 92.8% | 101% | 101% | 104% | 105% | 110% | 96% | 101% | 103% | 94% | 94.1% | 98% | 97.4% | 103% |
| Oc1c(Cl)cc(Cl)c2ccc(Cn3cc(-c4cc(C(F)(F)F)cc(C(F)(F)F)c4)nn3)nc12 | 77.3% | 82.1% | 103% | 101% | 101% | 24.8% | -39.4% (active) | 95.5% | 97.3% | 66.4% | 21.9% | 6.87% (active) | -13.2% (active) | 87% | -12.8% (active) | 77.2% | 106% | 43.3% | 49.9% | 47.8% |
| C=C(CNCCc1ccc(O)cc1)[C@@H]1CC[C@]2(CO)CC[C@]3(C)[C@H](CC[C@@H]4[C@@]5(C)CCC(NCCO)C(C)(C)[C@@H]5CC[C@]43C)[C@@H]12 (stereo not given in full) | -33.5% (active) | 81.5% | -24.5% (active) | -68.7% (active) | -87.4% (active) | -62.6% (active) | -67.2% (active) | -39% (active) | -92.1% (active) | -68.5% (active) | -31% (active) | -49% (active) | -90.6% (active) | -77.6% (active) | -90.3% (active) | -62.4% (active) | -80.8% (active) | -97.3% (active) | -77.9% (active) | -89.3% (active) |
| CCN(CC)c1nc(SCc2ccccc2Cl)ncc1C | 103% | 81.8% | 121% | 93.1% | 106% | 56% | 99% | 95% | 106% | 112% | 109% | 97.7% | 115% | 80.3% | 99.6% | 113% | 97.3% | 129% | 106% | 114% |
| Clc1ccc(Nc2nnc(COc3ccccc3)c3ccccc23)cc1 | 4.18% (active) | 1.78% (active) | 21.2% | 13.1% | 3.1% (active) | -28% (active) | -17.4% (active) | 4.64% (active) | 5.25% (active) | -5.75% (active) | 10.4% | 2.77% (active) | -13.5% (active) | 11.4% | -5.93% (active) | 13.2% | -1.11% (active) | 8.42% (active) | -24.9% (active) | -9.99% (active) |
| CCOC(=O)C1=NN(c2ccccc2)C(=O)/C1=C\N1C(=O)CC(=O)NC1=S | 99% | 92.5% | 96% | 90.1% | 106% | 102% | 88.8% | 103% | 106% | 103% | 110% | 98.2% | 97.6% | 91.8% | 117% | 93.9% | 103% | 100% | 105% | 93.7% |
